Here are results for 21 compounds from PubChem BioAssay (NCATS).

For one assay, the system named is NIH3T3. Nature of the assay: qHTS assay to identify novel small-molecules to repurpose for Merkel cell carcinoma treatment (AID 1296009). Also: nearly all actives have a fitted effect of over 60% in size. Also: potency is read from the fitted curve at half-maximal effect. To be noted: MCC and control cell lines, CellTiter-Glo viability, 72 h; series mostly up to 9.27 µM. In outline:
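Cells were incubated with compound for 72 hr at 37 degree celsius before CellTiter-Glo addition. Luminescence was normalized with no-cell wells as full cytotoxicity and DMSO as baseline.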

In a further assay the target is Furin (Homo sapiens) (UniProt P09958). Nature of the assay: Furin counterscreen qHTS for Zika virus inhibitors (AID 1347149). Also: nearly all actives have a fitted effect of over 70% in size. Also: potency is read from the fitted curve at half-maximal effect.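 As to activity change, negative = inhibition: purified recombinant full-length human furin enzyme at 5 nM; fluorescence gain from furin cutting a BOC-RVRR-AMC peptide substrate over 15 min; top concentration of the series differs between compounds; plate controls were no-inhibitor control for no effect and no-enzyme control for full effect.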 In outline:
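Fluorogenic cleavage of BOC-RVRR-AMC (2 microM final, Km ~15 µM) was monitored (ex 340, em 450 nm) at 37C after 15 min RT preincubation of 5 nM furin with compounds in HEPES pH 7.0 buffer with CaCl2 and Triton X-100. Percent inhibition was fitted to a 4-parameter Hill curve.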

The nature of assay [1]: Confirmatory screen NINDS Rhodamine qHTS for Zika virus inhibitors (AID 1347161). Also: nearly all actives have a fitted effect of over 60% in size. Also: potency is read from the fitted curve at half-maximal effect.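 As to activity change, negative = inhibition: purified Zika NS2B-NS3 protease with linked NS2B cofactor domain and Rhodamine110 peptide substrate; plate controls were no-inhibitor control for no effect and no-enzyme control for full effect.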 In outline:
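Kinetic fluorescence (Ex 480 nm, Em 540 nm) over 15 min with 1.5 microM Rhodamine110 peptide and 25 nM linked protease.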

Assay [2] can be described thus: HepG2 cells viability qHTS for Zika virus inhibitors (AID 1347168). Also: % is scaled to controls: 0 for no effect and ±100 for the full control effect. In outline: (§1)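 Cells seeded at 2.5 x 10^5 cells/mL in DMEM with 4% FBS and attached overnight at 37 degrees C, then exposed to compound for 24 to 48 hours. Viability read as ATP content by CellTiter Glo luminescence.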
The nature of assay [3]: NCATS anti-infectives library activity on HEK293 viability as a counter-qHTS vs the C. elegans viability qHTS (AID 1745854).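 Also: HEK293 cells exposed to compounds for 24 hr before the viability read; % is scaled to controls: 0 for no effect and ±100 for the full control effect.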 The method, boiled down:
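Cytotoxicity in human HEK293 cells is measured by ATP-dependent CellTiter-Glo luminescence following a 24 hr incubation with titrated library compounds at 37C. Top final concentration is 41.7 uM.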

For assay [4], the system named is Zika virus NS2B-NS3 protease (linked construct). The assay can be described thus: Confirmatory screen NINDS AMC qHTS for Zika virus inhibitors (AID 1347152). Also: potency is read from the fitted curve at half-maximal effect; nearly all actives have a fitted effect of over 70% in size. The method, boiled down:
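Concentration-response confirmation used the NINDS linked protease (NS2B hydrophilic domain joined to NS3 protease domain), 1 nM, with a 15-min compound preincubation. Substrate, Nle-KRR-AMC at 10 microM, was read by UV fluorescence before and after 15 min.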

Assay [5] concerns Zika virus NS2B-NS3 protease (unlinked complex). Nature of the assay: Confirmatory screen GU AMC qHTS for Zika virus inhibitors (AID 1347153).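 Also: enzyme at 25 nM with substrate at 10 µM below its Km of 18.3 µM; potency is read from the fitted curve at half-maximal effect; nearly all actives have a fitted effect of over 70% in size.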 The method, boiled down: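 Fluorescence change (ex 340/em 450 nm) over 15 min, ~20% substrate conversion, normalized to no-inhibitor and no-enzyme controls, then Hill-fitted. Unlinked protease at 25 nM; AMC peptide 10 µM.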
For assay [6], the system named is Zika virus NS2B-NS3 protease (linked). Nature of the assay: 384 well plate NINDS AMC confirmatory qHTS for Zika virus inhibitors (AID 1347163). Also: potency is read from the fitted curve at half-maximal effect; nearly all actives have a fitted effect of over 50% in size. The method, boiled down:
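Linked protease 5/30/60 nM final; cpds up to 1 mM final, ~15 min preinc. Substrate Ac-VKTGKR-AMC 30 microM final. RT, dark, 25 min; FI ex 355/em 460; normalized to no-enzyme/no-inhibitor ctrls.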

The nature of assay [7]: Vero cells viability qHTS for Zika virus inhibitors (AID 1347167). Also: potency is read from the fitted curve at half-maximal effect. The method, boiled down: as §1
A short description of assay [8]: NS1 protein of Zika virus - qHTS assay to identify small molecule inhibitors in human HEK 293 cells (AID 1347053).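 Also: plate controls were infected untreated cells for no effect and uninfected cells for full effect; nearly all actives have a fitted effect of over 55% in size.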 The method, boiled down:
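Following 20 h seeding, HEK 293 cells took compound, then 1 h later ZIKV MR766 (MOI = 0.5). Incubation ran 24 h at 37 C before TR-FRET detection of NS1; a drop in signal indicates inhibition.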

Assay [9] in a line: qHTS of pediatric cancer cell lines to identify multiple opportunities for drug repurposing: Primary screen for Saos-2 cells (AID 1347097). Also: potency is read from the fitted curve at half-maximal effect; nearly all actives have a fitted effect of over 40% in size. To be noted: Saos-2 viability, CellTiter-Glo ATP luminescence, 48 h. The method, boiled down: (§2)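 Quantitative HTS format: each compound titrated (MIPE 11 points from 0.78 nM, NPC 8 points from 0.59 nM) onto cells plated 5 hours earlier. After 48 h at 37 degrees C, CellTiter-Glo luminescence was recorded.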

A short description of assay [10]: qHTS of pediatric cancer cell lines to identify multiple opportunities for drug repurposing: Primary screen for NB1643 cells (AID 1347099). Also: nearly all actives have a fitted effect of over 50% in size. Also: potency is read from the fitted curve at half-maximal effect. In outline:
as §2

A short description of assay [11]: qHTS of pediatric cancer cell lines to identify multiple opportunities for drug repurposing: Primary screen for OHS-50 cells (AID 1347103). Also: potency is read from the fitted curve at half-maximal effect; nearly all actives have a fitted effect of over 40% in size. Particulars: OHS-50 osteosarcoma viability, CellTiter-Glo luminescence, 48 h. The method, boiled down:
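Cells (500-1,000/well) rested 5 h, then received compounds for 48 h; metabolically active cells were measured by CellTiter-Glo luminescence. Final concentrations spanned up to 46 µM (MIPE, 11-point) or 0.59 nM-46 µM (NPC, 8-point) in primary screens, 11-point in follow-ups.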

Assay [12] has as its system Zika virus NS2B-NS3 protease. Nature of the assay: Primary screen GU AMC qHTS for Zika virus inhibitors (AID 1347154).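 Also: 0% = no-inhibitor control and -100% = no-enzyme control; nearly all actives have a fitted effect of over 70% in size.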 The method, boiled down: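 Unlinked Zika NS2B hydrophilic domain–NS3 protease complex at 25 nM in 10 mM Tris-HCl pH 8.0, 0.01% Tween 20, with an AMC peptide substrate. Fluorescence change (340/450 nm) over 15 min at room temperature, normalized to controls, fitted to 4-parameter Hill.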

Assay [13] is described as follows: qHTS to identify inhibitors of the type 1 interferon - major histocompatibility complex class I in skeletal muscle: primary screen against the NCATS Pharmaceutical Collection (AID 1347407).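 Also: luminescence of HiBiT knocked into endogenous HLA-B as interferon-induced MHC class I level; % is scaled to controls: 0 for no effect and ±100 for the full control effect.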 The method, boiled down: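 A qHTS format is used: 8-point, 1:5 compound series with 46 uM top final concentration, applied alongside 4 ng/ml IFN-beta to HLA-B*08:01-HiBiT knock-in myoblasts. Luminescence is measured after 24 h treatment.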

Assay [14] addresses Protein phosphatase 1D (Homo sapiens) (UniProt O15297). The assay can be described thus: RapidFire Mass Spectrometry qHTS Assay for Modulators of WT P53-Induced Phosphatase 1 (WIP1) (AID 1347424).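 Also: amount of dephosphorylated VEPPL-S-QETFS peptide product formed by WIP1; plate controls were DMSO wells for no effect and GSK830371 inhibitor control at 10 µM for full effect.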 The method, boiled down:
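10 nM WIP1 preincubated with compounds 1 hr at room temperature in pH 7.5 Tris buffer with 30 mM MgCl2, 1 mM TCEP; 2 uM VEPPL-pS-QETFS phosphopeptide for 5 min, formic acid quench; dephosphorylated product quantified by RapidFire MS against labelled standard.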

Assay [15] in a line: Primary qHTS for inhibitors of La Crosse Virus (LACV) - induced cell death in SH-SY5Y cells (AID 1508616).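 Also: top concentration of the series differs between compounds; 0% = infected DMSO wells and 100% = uninfected DMSO wells; higher means more rescue of cells from virus-induced death.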 In outline: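 Readout was luminescence from ATPLite 1step added after a 6-day LACV infection (0.01 MOI) of SH-SY5Y cells that had received pin-transferred compound 24 hr after seeding.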
A short description of assay [16]: Primary qHTS for small molecule stabilizers of the endoplasmic reticulum resident proteome: Secreted ER Calcium Modulated Protein (SERCaMP) assay (AID 1508630). Also: % is scaled to controls: 0 for no effect and ±100 for the full control effect. The method, boiled down:
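GLuc-SERCaMP-expressing SH-SY5Y cells, pretreated 16 h with compound, are challenged with thapsigargin to empty ER calcium stores; after 4 h, coelenterazine is added directly to the medium and luminescence is imaged.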

Assay [17] deals with N-terminal Xaa-Pro-Lys N-methyltransferase 1 (Homo sapiens) (UniProt Q9BV86). Nature of the assay: Confirmatory qHTS for Inhibitors of N-terminal methyltransferase 1 (NTMT1): MTaseGlo Assay (AID 1645874). Also: nearly all actives have a fitted effect of over 65% in size. Also: potency is read from the fitted curve at half-maximal effect.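 As to activity change, negative = inhibition: luminescence from SAH made as NTMT1 methylates SPKRIA peptide using SAM; 0% = DMSO control and -100% = no-enzyme control.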 In outline:
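Preincubation of NTMT1 (125 nM) plus SAM (100 uM) with test compounds lasted 15 min; methylation of 1 uM SPKRIA then proceeded 30 min in the dark at room temperature. Luciferase signal reported SAH produced.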

Assay [18] is described as follows: qHTS Assay for Lipid Storage Modulators (AID 1519; calls by dose curve). To be noted: Drosophila S3 cells, BODIPY lipid droplet/cell ratio, laser cytometry, cells loaded with oleic acid. In outline: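 Cells seeded at 5,000 per well were treated with compounds over a concentration series and loaded with oleic acid (400 uM, as added). Lipid droplet fluorescence (488 nm excitation, 500-530 nm channel) was read by laser-scanning cytometry and normalized to 20 uM Triacsin C.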

Records with an inconclusive call do not appear. Active and inactive are the calls of the source. Unless noted, calls follow the shape of the dose curve; as a rule, active = well fitted curve in the direction sought with a large enough effect; inconclusive = small, poorly fitted or top-dose-only effect, or another doubt; inactive = no such curve, though single readings can be large; an effect the other way counts as inactive or inconclusive.

Sequence of N-terminal Xaa-Pro-Lys N-methyltransferase 1 (Homo sapiens) (Q9BV86 whole entry, looked up): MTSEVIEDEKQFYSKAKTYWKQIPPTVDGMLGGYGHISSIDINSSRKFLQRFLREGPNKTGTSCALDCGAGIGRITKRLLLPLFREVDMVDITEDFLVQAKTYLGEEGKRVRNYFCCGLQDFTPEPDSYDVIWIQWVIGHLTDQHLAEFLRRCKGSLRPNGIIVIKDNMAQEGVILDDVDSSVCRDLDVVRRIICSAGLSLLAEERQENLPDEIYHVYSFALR
Sequence of Furin (Homo sapiens) (P09958 whole entry, looked up): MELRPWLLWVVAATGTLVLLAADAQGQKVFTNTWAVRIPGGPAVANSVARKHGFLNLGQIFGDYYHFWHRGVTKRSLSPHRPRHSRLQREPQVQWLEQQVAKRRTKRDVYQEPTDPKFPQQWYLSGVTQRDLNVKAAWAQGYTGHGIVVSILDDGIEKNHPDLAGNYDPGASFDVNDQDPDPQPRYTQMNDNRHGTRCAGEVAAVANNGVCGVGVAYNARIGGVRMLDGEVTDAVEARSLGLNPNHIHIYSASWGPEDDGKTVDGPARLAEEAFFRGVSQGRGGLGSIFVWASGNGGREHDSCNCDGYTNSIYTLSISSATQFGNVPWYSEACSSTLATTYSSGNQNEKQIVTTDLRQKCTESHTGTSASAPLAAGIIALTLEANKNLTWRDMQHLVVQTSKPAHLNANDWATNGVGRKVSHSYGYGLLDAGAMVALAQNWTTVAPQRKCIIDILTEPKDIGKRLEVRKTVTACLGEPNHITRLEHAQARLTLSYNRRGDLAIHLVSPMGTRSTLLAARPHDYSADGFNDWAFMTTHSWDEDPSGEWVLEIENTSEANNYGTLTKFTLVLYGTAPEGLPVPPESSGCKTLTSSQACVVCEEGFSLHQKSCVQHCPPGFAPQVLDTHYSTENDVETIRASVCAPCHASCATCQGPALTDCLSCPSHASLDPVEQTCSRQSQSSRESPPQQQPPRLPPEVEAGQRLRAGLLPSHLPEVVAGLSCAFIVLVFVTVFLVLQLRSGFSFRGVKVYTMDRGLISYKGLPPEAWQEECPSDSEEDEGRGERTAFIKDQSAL
Sequence of Protein phosphatase 1D (Homo sapiens) (O15297 whole entry, looked up): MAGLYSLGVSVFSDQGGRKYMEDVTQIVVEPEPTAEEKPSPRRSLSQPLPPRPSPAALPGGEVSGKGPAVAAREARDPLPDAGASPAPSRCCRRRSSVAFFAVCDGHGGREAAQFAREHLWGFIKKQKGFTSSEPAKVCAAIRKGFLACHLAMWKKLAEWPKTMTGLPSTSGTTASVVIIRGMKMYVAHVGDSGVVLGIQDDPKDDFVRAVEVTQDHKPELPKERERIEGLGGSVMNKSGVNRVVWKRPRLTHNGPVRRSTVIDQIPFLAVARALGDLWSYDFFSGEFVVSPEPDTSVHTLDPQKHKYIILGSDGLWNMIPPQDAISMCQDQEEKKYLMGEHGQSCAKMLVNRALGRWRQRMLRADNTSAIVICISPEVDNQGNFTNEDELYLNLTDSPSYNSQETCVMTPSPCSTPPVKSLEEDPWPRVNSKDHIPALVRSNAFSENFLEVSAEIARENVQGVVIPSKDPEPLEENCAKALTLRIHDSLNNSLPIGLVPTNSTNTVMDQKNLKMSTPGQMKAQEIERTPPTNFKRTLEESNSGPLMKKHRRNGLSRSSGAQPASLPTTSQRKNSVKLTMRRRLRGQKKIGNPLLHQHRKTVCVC

Regarding `O=C(c1ccc(F)c(F)c1Nc1ccc(I)cc1F)N1CC(O)([C@@H]2CCCCN2)C1`, the Potency in the assay with NIH3T3 is 9.2 µM (active).

Turning to `CC(=O)N1c2ccc(-c3ccc(C(=O)O)cc3)cc2C(Nc2ccc(Cl)cc2)CC1C` (configuration not stated), the Potency result (with Furin (Homo sapiens); in [2]) was “inactive” throughout. Further, the Potency in assay [1] is 12.4 µM (active).

As for `CCOC(=O)c1cccc(CNc2ccc(N(C)C(=O)Nc3ccccc3)cc2)c1`, the result in [3] was inactive.

Turning to `CC1CCN(C(c2ccc(F)cc2)c2ccc(C(C)C(=O)O)cc2-c2ccc(C(F)(F)F)cc2)CC1` (configuration not stated), the Potency result (in the assay with Furin (Homo sapiens); in assay [2]) was “inactive” throughout. Moreover, the Potency was 13.9 µM (active) in assay [4], 15.6 µM (active) in assay [5], 0.891 µM (active) in assay [6] and 18.6 µM (active) in [7].

On to `CN(Cc1ccc(C(=O)O)cc1)c1ccc(OCc2c(-c3c(Cl)cccc3Cl)noc2C2CC2)nc1C(F)(F)F`, for which the Potency is 9.61 µM (active) in the assay with Furin (Homo sapiens); 13.9 µM (active) in assay [4]; 13.9 µM (active) in assay [5]; 2.21 µM (active) in [1]; 3.98 µM (active) in assay [6]. In addition, the Potency result in [7] and in assay [2] was “inactive” in each case.

`CCN(CC)c1ccc(C(=C2C=CC(=[N+](CC)CC)C=C2)c2cc(S(=O)(=O)O)ccc2S(=O)(=O)[O-])cc1`: the result in assay [8], in assay [13], in [14] and in assay [15] was inactive. For the same compound, the Potency in [9] is 21.1 µM (active); in assay [10] it was 21.1 µM (active); in assay [11], 17.4 µM (active). Besides, in [12], the Potency result was “inactive”.

As to `O=C(NC(NC(=S)Nc1ccc(F)c([N+](=O)[O-])c1)C(Cl)(Cl)Cl)C(c1ccccc1)c1ccccc1` (configuration not stated), the Potency entry in [12] and in assay [16] was “inactive” in each case.

Regarding `O=C(NCc1ccc(Oc2ccccc2)cc1)c1nc(-c2cc(Br)c(O)c(Br)c2)no1`, the Potency was 13.9 µM (active) in [4], 2.21 µM (active) in assay [1] and 2.51 µM (active) in [6]. Besides, the Potency entry in assay [2] was “inactive”.

For the compound `CC(C)(C)c1ccc(-c2nc3ccccc3[nH]2)cc1`, the Potency in assay [17] is 8.91 µM (active).

Regarding `CC1CCC2C(=CCC(O)C2(C)C)C1(C)Cc1c(O)cc(CO)c(C=O)c1O` (configuration not stated), in assay [1], the Potency was 27.3 µM (active).

In the case of `COc1ccccc1NC(=O)Nc1ccc2ccccc2c1`, in assay [17], the Potency entry is “inactive”.

Take `CS(=O)(=O)c1ccc(-c2cn3ccccc3n2)cc1`: the outcome in [8], in assay [13], in assay [14] and in assay [15] was inactive. The Potency in assay [9] was 16.8 µM (active); in assay [11], 17.4 µM (active); in the assay with Furin (Homo sapiens), 5.39 µM (active); in assay [4], 21.5 µM (active); in assay [5] it was 24.1 µM (active); in [17], 9.55 µM (active). The Potency entry in assay [10], in [1], in [7] and in assay [16] was “inactive” in each case.

With `Oc1ccc(Nc2nc(-c3ccc(Cl)cc3)cs2)cc1`, the Potency entry in assay [12] was “inactive”.

For the compound `Nc1nc(NCC2CCC(CNS(=O)(=O)c3cccc4ccccc34)CC2)nc2ccccc12` (configuration not stated), the Potency entry in [16] was “inactive”.

For `COc1cc(N2CCN(C(C)=O)CC2)ccc1Nc1ncc(Cl)c(Nc2ccc(N3CCN(C(C)=O)CC3)cc2OC)n1`, the Potency in assay [17] is 49.4 µM (active).

In the case of `CN(CC(=O)N(Cc1ccc(C2CCCCC2)cc1)c1ccc(C(=O)O)cc1)S(=O)(=O)c1c(F)c(F)c(F)c(F)c1F`, the Potency is 19.7 µM (active) in assay [4], 22.1 µM (active) in assay [5] and 50.1 µM (active) in [6].

Turning to `C=C1[C@@H](C2=CC(=O)OC2)CC[C@@]2(O)[C@@H]1CC1[C@H]2CC[C@@H]2C[C@@H](O[C@H]3O[C@@H](C)[C@@H](O[C@@H]4O[C@H](CO[C@@H]5O[C@H](CO)[C@@H](O)[C@H](O)[C@H]5O)[C@@H](O)[C@H](O)[C@H]4O)[C@H](OC)[C@H]3O)CC[C@]12C` (some centres not stated), in the assay on NIH3T3, the Potency entry was “inactive”.

Turning to `Cc1cc(CS(=O)(=O)c2ccccc2)cc(OCc2ccc(CN3CCC[C@@H]3CO)cc2)c1`, the Potency entry in assay [17] is “inactive”.

As for `N#C[C@@H]1C[C@@H]2C[C@@H]2N1C(=O)[C@@H](N)C12CC3CC(CC(O)(C3)C1)C2`, in [3], the outcome was inactive.

Regarding `Nc1ccc(N)c([N+](=O)[O-])c1`, the compound was called inactive in assay [15].

For `CCCCC(=O)N(Cc1ccc(-c2ccccc2-c2nn[nH]n2)cc1)C(C(=O)O)C(C)C` (configuration not stated), the activity change, negative = inhibition in assay [18] (at 57.5 µM (top of the series)) was -6.27% (inactive). Moreover, the max response in [18] (measured here: cell count channel max response) worked out at 7.79%; in assay [18] (measured here: lipid channel max response), 4.86%.
